Experimental findings from PubChem BioAssay (EPA / NIEHS) are described below.

Results filed as inconclusive are left out. Active and inactive are the calls of the source. The calls were made as follows: active = hit-call score of the fitted dose curve at least 0.9, where 1 is the maximum; inconclusive = response in the unintended direction; inactive = score below 0.9.

Chain of Retinoic acid receptor RXR-alpha (Homo sapiens) (P19793 whole entry, looked up): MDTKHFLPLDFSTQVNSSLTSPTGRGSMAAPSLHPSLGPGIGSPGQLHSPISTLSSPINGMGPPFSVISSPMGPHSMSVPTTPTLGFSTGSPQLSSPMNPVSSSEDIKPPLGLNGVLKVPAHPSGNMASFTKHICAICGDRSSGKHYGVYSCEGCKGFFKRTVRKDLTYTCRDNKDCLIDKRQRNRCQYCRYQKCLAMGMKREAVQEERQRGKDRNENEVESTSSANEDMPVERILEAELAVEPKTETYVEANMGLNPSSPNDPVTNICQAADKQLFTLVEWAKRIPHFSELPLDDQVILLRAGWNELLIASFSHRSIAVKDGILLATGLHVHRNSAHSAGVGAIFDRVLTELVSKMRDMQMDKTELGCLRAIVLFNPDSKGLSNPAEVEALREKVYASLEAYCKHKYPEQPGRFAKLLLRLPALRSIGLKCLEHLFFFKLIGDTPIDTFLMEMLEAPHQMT

The target of this experiment is Retinoic acid receptor RXR-alpha (Homo sapiens) (UniProt P19793). Nature of the experiment: ATG_RXRa_TRANS: Attagene TRANS-FACTORIAL HepG2 Assay for human Retinoid X Receptor alpha (RXRa) (AID 2283012). The procedure:
ATG_TRANS is a cell-based, multiplexed-readout assay that uses HepG2, a human liver cell line, with measurements taken at 24 hours after chemical dosing in a 24-well plate.ATG_RXRa_TRANS is one of 30 assay component(s) measured or calculated from the ATG_TRANS assay. It is designed to make measurements of mRNA induction, a form of inducible reporter, as detected with fluorescence intensity signals by Reverse transcription polymerase chain reaction (RT-PCR) and Capillary electrophoresis technology.Data from the assay component ATG_RXRa_TRANS was analyzed into 1 assay endpoint. This assay endpoint, ATG_RXRa_TRANS, was analyzed in the positive analysis fitting direction relative to DMSO as the negative control and baseline of activity. Using a type of inducible reporter, measures of mRNA for gain-of-signal activity can be used to understand the reporter gene at the transcription factor-level as they relate to the gene RXRA. Furthermore, this assay endpoint can be referred to as a primary readout, because this assay has produced multiple assay endpoints where this one serves a reporter gene function. To generalize the intended target to other relatable targets, this assay endpoint is annotated to the nuclear receptor intended target family, where the subfamily is non-steroidal.
Human liver HepG2 cells are transiently transfected with multiple reporter transcription units (MRTUs) in 6-well plates using FuGene 6 reagent (Roche; 3 ml FuGene/1 mg DNA). The MRTU constructs are regulated by a cis-regulating element (promoter). […] A major difference between the CIS and TRANS system is that in CIS activities of endogenous TFs are measured, whereas the TRANS assay evaluates changes in activities of exogenous, chimeric NR-Gal4 proteins. […] At the end of 24 hour incubation, total RNA was isolated using TriZol reagent (Invitrogen). The isolated RNA is then reverse-transcribed using oligo(dT) primer and Mo-MLV reverse transcriptase (Invitrogen) with DNAse I (Ambion) treatment for 30 min. The one-tenth of the produced cDNA was amplified by PCR using Taq DNA polymerase (Invitrogen) and two reporter sequence-specific primers. The PCR products were fluorescently labeled by primer extension with 6-arboxyfluorescein (6-FAM) 5'-labeled reporter sequence-specific primer (2 min at 95 C, 20 s at 68 C and 10 min at 72 C) and these products were digested with 5U of HpaI (New England Biolabs) for 2h at 37 C. The fragments were purified using Qiaquick PCR columns (Qiagen), analyzed on an ABI 3130xL genetic analyzer (Applied Biosystems) with peak positions identified by using a set of X-rhodamine (ROX)-labeled MapMarker1000 molecular weight standards (BioVentures). The raw capillary electrophoresis data was processed using Attagraph software (Attagene).
As to `CC(=O)C(C)C`, the compound was called inactive.

`C=CC(=O)O[C@H]1C[C@@H]2CC[C@@]1(C)C2(C)C`: the call was inactive. Same read-out and setting: for `Fc1ccc(Br)cc1` the value was “inactive”; for `CCCCCCCO`, “inactive”; for `CC(C)=CCCC(C)=CC#N`, “inactive”. Still for that read-out and setting: for `C=CCCCCCCCCC=O` the value was “inactive”; for `CCOC(=O)/C=C\C(=O)OCC`, “inactive”. On the same count and under the same terms, next, `COc1ccc(-c2coc3cc(O)cc(O)c3c2=O)cc1`: “inactive”; `CCOC(=O)c1ccc(C)cc1`: “inactive”; `CC1=CC(C)C(C=O)CC1` (stereo not given): “inactive”. In general, AC50 refers to the concentration giving half of the maximal activity seen. `C=C[C@@]1(C)CC(=O)[C@]2(O)[C@@]3(C)[C@@H](O)CCC(C)(C)[C@@H]3[C@H](O)[C@H](OC(C)=O)[C@@]2(C)O1`: the AC50 is 26.9 µM (active). Consider `O=S(=O)(O)c1ccc(Nc2nc(Nc3ccc(C=Cc4ccc(Nc5nc(Nc6ccc(S(=O)(=O)O)cc6)nc(N(CCO)CCO)n5)cc4S(=O)(=O)O)c(S(=O)(=O)O)c3)nc(N(CCO)CCO)n2)cc1`, for which the result was inactive. On the same count and under the same terms, for `CCCCCCCCCCCCc1ccc(O)cc1` the value was “inactive”; for `CC(C)c1ccc2ncccc2c1`, “inactive”; for `CCCCC1CCC(=O)O1` (stereo not given), “inactive”. On the same count and under the same terms, for `CC1(C)CC(O)CC(C)(C)N1[O]` the value was “inactive”; for `Cc1ccc(S(=O)(=O)N=C=O)cc1`, “inactive”; for `CCCCCCCCCCCCCC(=O)OC(C)C`, “inactive”. As to `COCC(=O)O`, the compound was classed as inactive. The same measure, in the same setting: next, `CC1=C(O)C(=O)C(C)O1` (stereo not given): “inactive”; `CC(c1cc(C(C)(C)C)cc(C(C)(C)C)c1O)c1cc(C(C)(C)C)cc(C(C)(C)C)c1O`: “inactive”.

Consider `O=C(O[C@@H]1Cc2c(O)cc(O)cc2O[C@@H]1c1cc(O)c(O)c(O)c1)c1cc(O)c(O)c(O)c1`, for which the result was inactive. Regarding `CCN1CCCC1=O`, the compound was called inactive. For the compound `COC(=O)CC(C)CCC=C(C)C` (stereo not given), the call was inactive.

`CCCCCCCCC(CO)CCCCCC` (stereo not given): the compound was classed as inactive.

Turning to `COc1cc(C)ccc1O`, the compound was called inactive. The same measure, in the same setting: next, `Cc1noc(NS(=O)(=O)c2ccc(N)cc2)c1C`: “inactive”; `N#Cc1ccc(C2CCCc3cncn32)cc1` (stereo not given): “inactive”.

On to `CC1(C)[C@@H]2CC[C@@]1(C)C(=O)C2`, for which the result was inactive. On to `Cc1cccc(C(C)(C)C)c1O`, for which the call was inactive.

For the compound `C=CCOC(=O)c1ccc(C(=O)OCC=C)c(C(=O)OCC=C)c1`, the call was inactive.

`Cc1c[nH]c(=O)[nH]c1=O`: the call was inactive. On the same count and under the same terms, for `CN1CCN(C)CC1` the value was “inactive”; for `CC(=O)OC1CCCCC1C(C)(C)C` (stereo not given), “inactive”. On the same count and under the same terms, for `Cc1ccc(C)c(OCCCC(C)(C)C(=O)O)c1` the value was “inactive”. Regarding `CCCC(C)C(=O)OCC` (stereo not given), the call was inactive.

As to `C=C(C)C(=O)OCCCCCCCCCCCC`, the compound was classed as inactive.

Turning to `C=CC(=O)OCC(C)OCC(C)OCC(C)OC(=O)C=C` (stereo not given), the result was inactive. Same read-out and setting: for `O=C(OCc1ccccc1)c1ccc(O)cc1` the value was “inactive”. The same measure, in the same setting: for `C[N+](C)(C)CCCNS(=O)(=O)C(F)(F)C(F)(F)C(F)(F)C(F)(F)C(F)(F)C(F)(F)C(F)(F)C(F)(F)F` the value was “inactive”.
